The text below walks through data of PMC4336329 (PLoS ONE, 2015).

The whole screen tested about 310,000 compounds, of which about 2,200 (0.71%) showed an effect of 50% or more. Effects have a minus sign here. The sample holds strong results, similar compounds and a random draw of the others, so the mix is not that of the screen.

For this test, the target named is human ether-à-go-go-related gene (hERG) potassium channel (human, UniProt Q12809). The test can be described thus: primary screen, population patch clamp on CHO cells stably expressing hERG; higher = less effect of the substance.
Chain of human ether-à-go-go-related gene (hERG) potassium channel (Q12809 whole entry, looked up): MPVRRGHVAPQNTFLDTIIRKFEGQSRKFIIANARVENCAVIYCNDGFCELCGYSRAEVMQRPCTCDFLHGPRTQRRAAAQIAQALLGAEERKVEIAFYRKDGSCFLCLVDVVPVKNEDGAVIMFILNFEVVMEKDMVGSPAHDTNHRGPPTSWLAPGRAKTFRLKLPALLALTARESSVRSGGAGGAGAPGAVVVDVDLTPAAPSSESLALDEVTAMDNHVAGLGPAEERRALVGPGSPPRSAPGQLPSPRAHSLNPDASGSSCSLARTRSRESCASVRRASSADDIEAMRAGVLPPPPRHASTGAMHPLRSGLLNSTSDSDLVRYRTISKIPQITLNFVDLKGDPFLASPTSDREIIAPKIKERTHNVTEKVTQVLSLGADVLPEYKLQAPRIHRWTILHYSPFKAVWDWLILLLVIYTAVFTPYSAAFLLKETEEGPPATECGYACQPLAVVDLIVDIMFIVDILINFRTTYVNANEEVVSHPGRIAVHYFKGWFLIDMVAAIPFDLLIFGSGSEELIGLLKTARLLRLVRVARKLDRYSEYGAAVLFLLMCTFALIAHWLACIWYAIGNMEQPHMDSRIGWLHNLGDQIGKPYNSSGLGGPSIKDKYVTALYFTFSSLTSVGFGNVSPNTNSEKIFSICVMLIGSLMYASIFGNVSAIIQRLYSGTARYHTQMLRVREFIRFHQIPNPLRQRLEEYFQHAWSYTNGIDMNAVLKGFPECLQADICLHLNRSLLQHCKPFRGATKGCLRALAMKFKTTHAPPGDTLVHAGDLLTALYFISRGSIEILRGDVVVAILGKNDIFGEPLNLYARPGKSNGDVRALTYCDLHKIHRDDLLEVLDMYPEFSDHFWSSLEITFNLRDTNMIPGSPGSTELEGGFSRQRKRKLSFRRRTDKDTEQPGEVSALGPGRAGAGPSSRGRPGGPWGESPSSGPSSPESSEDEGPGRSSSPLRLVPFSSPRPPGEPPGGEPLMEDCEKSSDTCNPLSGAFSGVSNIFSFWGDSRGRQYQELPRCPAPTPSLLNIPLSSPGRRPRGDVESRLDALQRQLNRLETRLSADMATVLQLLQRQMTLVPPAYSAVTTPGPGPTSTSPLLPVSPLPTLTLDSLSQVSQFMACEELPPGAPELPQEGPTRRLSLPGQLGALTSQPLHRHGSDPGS
In the case of `CC1(C)O[C@@H]2C[C@H]3[C@@H]4C[C@H](F)C5=CC(=O)CC[C@]5(C)[C@H]4[C@@H](O)C[C@]3(C)[C@]2(C(=O)CO)O1`, the “hERG current change (%, negative = inhibition) at 1uM” value was 18.1%.
Consider `CCOc1cccc(CN2CCC(n3nccc3NC(=O)CCCc3ccccc3)CC2)c1`, for which the “hERG current change (%, negative = inhibition) at 1uM” value stood at 9.19%.
As to `O=C(CNC(=O)/C(=C/c1ccccc1)NC(=O)c1ccc(Br)cc1)OCc1ccccc1`, the “hERG current change (%, negative = inhibition) at 1uM” value is 2.24%.
As for `CC(C)[C@H](NC(=O)CCn1nnc2ccccc2c1=O)C(=O)O`, the “hERG current change (%, negative = inhibition) at 1uM” value was 17.3%.
Take `C=CCOc1ccccc1CN1CCC(Oc2cc(C(=O)NC3CC3)ccc2OC)CC1`: the “hERG current change (%, negative = inhibition) at 1uM” value is -66.6%.
As for `Cn1c(SCCCC(=O)c2ccc(Br)cc2)nnc1-c1ccncc1`, the figure is -51.1%; as for `Cc1ccc(NC(=O)c2ccsc2)cc1NS(C)(=O)=O`, 15.1%; as for `CC1CCC(C(C)C)C(OC(=O)C[n+]2cc(-c3ccc(Cl)cc3)n3c2CCCCC3)C1.[Cl-]` (stereo not drawn), -19.9%.
`O=C(NC(=S)Nn1cnc2c(cnn2-c2ccccc2)c1=O)c1ccc(Cl)cc1`: the “hERG current change (%, negative = inhibition) at 1uM” value is reported as 11.4%.
Regarding `CC(C)c1nc2sc3c(c2c(=O)o1)CCCC3`, the “hERG current change (%, negative = inhibition) at 1uM” value is on record as 9.49%.
As to `CCN(CC)CCN(C(=O)c1ccc([N+](=O)[O-])cc1)c1nc2c(OC)cccc2s1.Cl`, the “hERG current change (%, negative = inhibition) at 1uM” value is reported as -53.4%.
`CCOC(=O)C1CCN(C(=O)CCS(=O)(=O)c2ccc3c(c2)n(C)c(=O)c(=O)n3C)CC1`: the “hERG current change (%, negative = inhibition) at 1uM” value came to 10.2%.
Next, `COC(=O)/C(=C1/Oc2cc(C)oc(=O)c2S1)C(F)(F)F`: 13.6%; `COc1ccc(C(=O)CN2CCN(S(=O)(=O)c3cccc([N+](=O)[O-])c3)CC2)cc1OC`: 3.44%; `Cc1ccc(CN2CCN(Cc3ccc(-n4cccn4)cc3)CC2CCO)cc1` (stereo not drawn): -65.5%.
`COCCCNC(=O)C(=O)Nc1cc2c3c(c1)CCN3C(=O)CC2`: the “hERG current change (%, negative = inhibition) at 1uM” value is reported as 21.5%.
Consider `C=CCNC(=O)c1ccccc1NS(=O)(=O)c1ccc(SC)cc1`, for which the “hERG current change (%, negative = inhibition) at 1uM” value came out at 10.5%.
On to `CCc1nnc(NC(=O)CN2CCN(C(=O)c3ccccc3)CC2)s1`, for which the “hERG current change (%, negative = inhibition) at 1uM” value is 10.9%.
In the case of `COc1ccc(C[C@@H]2CN3C(=NC[C@@H]3C)N2C[C@H](C)NC(=O)CCC2CCCCC2)cc1`, the “hERG current change (%, negative = inhibition) at 1uM” value was -20.8%.
`CCn1ccnc1CN1CCN(CC=C(C)C)C(CCO)C1` (stereo not drawn): the “hERG current change (%, negative = inhibition) at 1uM” value is 9.77%.
Next, `O=C(NCCCn1ccnc1)/C(=C/c1ccc(Cl)cc1)NC(=O)c1ccccc1`: -82.5%.
In the case of `Cc1ccc2nc3c(c(N)c2c1)CCN3c1ccccc1.O=C(O)C(=O)O`, the “hERG current change (%, negative = inhibition) at 1uM” value amounted to -2.46%.
Turning to `CCOC(=O)c1sc(NC(=O)CCN2CCCCCC2)c(C(=O)OCC)c1C`, the “hERG current change (%, negative = inhibition) at 1uM” value was 10.6%.
For the molecule `Cc1ccc(CN2C(=O)CSC2c2ccc(F)cc2)cc1` (stereo not drawn), the “hERG current change (%, negative = inhibition) at 1uM” value came out at 12.2%.
Next, `CCOc1ccc(C(=O)NC2CC3CCCC(C2)N3Cc2ccccc2)cc1` (stereo not drawn): -20.4%; `COc1ccc2nc(N=NC3=C(O)CC(C)(C)CC3=O)sc2c1`: 7.73%.
Consider `O=C(CN1CCN(c2ccccc2)CC1)Nc1ccc(OCc2ccccc2)cc1`, for which the “hERG current change (%, negative = inhibition) at 1uM” value is 13.4%.
Regarding `Cc1cc(C(=O)Nc2ccc(C(=O)O)cc2)c(-c2ccccc2)o1`, the “hERG current change (%, negative = inhibition) at 1uM” value is recorded as -3.53%.
`C=CCn1c(SCC(=O)N2CCCCC2)nc(O)cc1=O`: the “hERG current change (%, negative = inhibition) at 1uM” value was 4.63%.
Next, `CCc1ccc(NC(=O)c2cnc3scc(C)n3c2=O)cc1`: 4.58%.
For `COc1ccc(C(=O)Nc2nnc(SCC(=O)NC3CCCC3)s2)c(OC)c1`, the “hERG current change (%, negative = inhibition) at 1uM” value is on record as 14.4%.
As for `COc1ccc(C(=O)N2CCN(C(C)=O)CC2)cc1S(=O)(=O)N1CCOCC1`, the “hERG current change (%, negative = inhibition) at 1uM” value was 14.4%.
`O=C(O)c1ccc(-n2nnnc2SCc2ccccc2)cc1`: the “hERG current change (%, negative = inhibition) at 1uM” value is 7.44%.
As to `CCN1CCN(C(=O)/C=C/c2ccc(F)cc2)CC1`, the “hERG current change (%, negative = inhibition) at 1uM” value is recorded as -13.1%.
On to `Cc1ccc(N2C(=O)C3CC(c4ccccc4)=C4C5C=CC(C6C(=O)N(c7ccc(C)cc7)C(=O)C56)C4C3C2=O)cc1` (stereo not drawn), for which the “hERG current change (%, negative = inhibition) at 1uM” value is listed as -74.5%.
Regarding `COc1ccc(C(=O)N(C)C2CCCN(Cc3ccccc3F)C2)cc1OC` (stereo not drawn), the “hERG current change (%, negative = inhibition) at 1uM” value was 10.2%.
Consider `CC(=O)c1cccc(OCC(O)CN2CCN(S(=O)(=O)c3c(F)cccc3F)CC2)c1.O=C(O)C(=O)O` (stereo not drawn), for which the “hERG current change (%, negative = inhibition) at 1uM” value is 1.4%.
For `O=C(c1ccc(OC2CCN(C/C=C/c3ccccc3)CC2)cc1)N1CCCC1`, the “hERG current change (%, negative = inhibition) at 1uM” value was -27.1%.
On to `O=C(Nc1ccnn1C1CCN(Cc2ccc(OC(F)F)cc2)CC1)C1CCCC1`, for which the “hERG current change (%, negative = inhibition) at 1uM” value is listed as -81.5%.
Turning to `COc1ccccc1OCC(=O)N1CCCC(N2CCN(c3ccc(F)cc3)CC2)C1` (stereo not drawn), the “hERG current change (%, negative = inhibition) at 1uM” value was determined as 4.57%.
Next, `COc1ccc(N2CCN(CC(=O)Nc3ccc(SC(F)F)cc3)CC2)cc1`: -35.8%; `Cc1ccc(OCc2nnc(NC(=O)c3ccco3)s2)c(C)c1`: 17.8%.
`Cc1ccc(C)c(N/C(N)=N/c2nc(C)cc(C)n2)c1`: the “hERG current change (%, negative = inhibition) at 1uM” value is reported as -8.3%.
Regarding `COc1ccc(CC(=O)NCC2CCCN(Cc3cccc(C(F)(F)F)c3)C2)cc1` (stereo not drawn), the “hERG current change (%, negative = inhibition) at 1uM” value was found to be 5.75%.
Regarding `CCN(CC)S(=O)(=O)c1ccc(NCCCn2ccnc2)c([N+](=O)[O-])c1`, the “hERG current change (%, negative = inhibition) at 1uM” value is -7.58%.
For `OCCC1CN(Cc2cccc3nccnc23)CCN1C1CCCC1` (stereo not drawn), the “hERG current change (%, negative = inhibition) at 1uM” value is 3.17%.
As to `COCCn1c(=N)c(C(=O)NCc2ccco2)cc2c(=O)n3ccccc3nc21`, the “hERG current change (%, negative = inhibition) at 1uM” value is -88%.
For the molecule `Nc1nc(CN2CCN(c3ccccc3F)CC2)nc(Nc2ccc3c(c2)OCCO3)n1`, the “hERG current change (%, negative = inhibition) at 1uM” value is -38%.
Consider `COc1ccc(-n2c(-c3ccc(Cl)cc3)c[n+]3c2CCCCC3)cc1.[Br-]`, for which the “hERG current change (%, negative = inhibition) at 1uM” value came out at 8.19%.
For the molecule `Cc1nc2ccc([N+](=O)[O-])cc2c(=O)n1Cc1ccc(Br)cc1`, the “hERG current change (%, negative = inhibition) at 1uM” value is 14.8%.
For the molecule `CCOc1ccc2nc(NC(=O)Cc3cccs3)sc2c1`, the “hERG current change (%, negative = inhibition) at 1uM” value is 6.15%.
Turning to `CN(C)S(=O)(=O)c1ccc(N2CCCC2)c(C(=O)N2CCN(c3ccc([N+](=O)[O-])cc3)CC2)c1`, the “hERG current change (%, negative = inhibition) at 1uM” value is on record as -84%.
As for `COc1ccccc1N1CCN(Cc2nc(N)nc(Nc3ccccc3)n2)CC1`, the figure is -33.8%; as for `COc1cccc(CC2(CO)CCCN(Cc3ccc(OC)c(C)c3OC)C2)c1` (stereo not drawn), -80.2%.
For the molecule `CCOC(=O)c1c2ccc(OCC(=O)NN)cc2n2ccccc12`, the “hERG current change (%, negative = inhibition) at 1uM” value is given as 13.3%.
Next, `Cc1cc(C)c(S(=O)(=O)N2CCOC2CNC(=O)C(=O)NCCCN2CCCC2=O)c(C)c1` (stereo not drawn): 7.05%.
As for `COc1ccc(CN2CCCC(C(=O)c3cccc(Cl)c3)C2)cc1` (stereo not drawn), the “hERG current change (%, negative = inhibition) at 1uM” value is -7.39%.
